Screening data as filed in PubChem.
This is a sample that favours compounds with a hit; in the whole collection about 1.6% have one here.
KCNQ2 inh: blocks the rat KCNQ2 potassium channel. CHO-K1 KCNQ2, FluxOR thallium flux, 20 min; hits give low values. actives 1.1% (n = 310,000). AID 2156. O88943. B-score at 10 µM;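 active means fluorescence ratio B-score at most minus 3 library SDs, with starting brightness B-score within 2 library SDs, cut at about -5.5 in these data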
KCNQ2 pot: potentiators of rat KCNQ2 potassium channel | B-score at 10 µM | actives 0.54% (n = 310,000) | CHO-K1 KCNQ2, FluxOR thallium flux fluorescence; hits give high values;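 active means fluorescence ratio B-score at least 3 SD of library B-scores, with initial fluorescence B-score within 3 of them, cut at about 5.3 in these data; same plate scores as AID 2156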;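 further: B-score of peak minus minimum over baseline fluorescence ratio after K+ and Tl+ stimulus; positive B-score means potentiation of KCNQ2 with more thallium influx and brighter signal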
Kir21 conf inh: confirmation of mouse Kir2.1 potassium channel inhibitors | Kir2.1-expressing cells, FluxOR thallium flux fluorescence; hits give low values | actives 41% (n = 2,300) | Tl flux remaining, % of negative control (hits give low values), % at 10 µM | shares compounds with KCNQ2 pot | AID 2032;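 active means Primary-screen hit whose thallium flux fell at least 3 control SD below untreated wells in both duplicates, with normal baseline fluorescence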;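 further: 0% = blank wells without stimulus and 100% = stimulated no-compound controls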
HEK293 Tl flux: alters thallium flux in parental HEK293 cells, Kir2.1 counter-screen. actives 19% (n = 2,300). AID 2105. shares compounds with KCNQ2 pot. FluxOR signal as % of negative control (100 = no effect), % at 10 µM. FluxOR thallium flux fluorescence; 0% = unstimulated blank wells;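 active means dye signal at least 3 control SD above or below untreated wells in both duplicates, raw fluorescence within 3, either direction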;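 further: percent is based on the flux ratio of peak minus minimum fluorescence over baseline F0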
CHO-K1 ctr: alters thallium flux in parental CHO-K1 cells, KCNQ2 counter-screen; actives 43% (n = 1,200); shares compounds with KCNQ2 pot; AID 2282; FluxOR thallium flux fluorescence; zero = vehicle mean+3SD, 100% = vehicle-minus-blank window; activity increase over 3SD of controls, % at 10 µM;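 active means signal rise of at least 3 SD above the untreated control mean, in both duplicate wells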;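 further: counter screen of KCNQ2 potentiator hits so any rise reflects channel-independent effects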
KCNQ1 pot spec: selectivity of KCNQ2 potentiators: effect on human KCNQ1. AID 2283. shares compounds with KCNQ2 pot. actives 28% (n = 1,200). CHO KCNQ1 stable, FluxOR thallium flux fluorescence; beyond 3SD, as % of vehicle-control signal. activation over 3SD threshold, % at 10 µM;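 active means fluorescence ratio rise of at least 3 SD of vehicle wells above their mean, in both replicate wells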;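 further: 0% = vehicle mean plus 3 SD and 100% = vehicle minus unstimulated blank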
KCNQ2 pot confirm: confirmation of rat KCNQ2 potassium channel potentiators; shares compounds with KCNQ2 pot; CHO-KCNQ2 cells, FluxOR thallium flux fluorescence; potentiation, less the hit threshold, % at 10 µM; actives 68% (n = 1,200); AID 2287;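 active means fluorescence ratio rising 3 SD or more over the vehicle control mean in both replicates, plus primary screen hit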;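 further: peak minus minimum thallium fluorescence divided by baseline after K/Tl stimulus; 0% = vehicle mean plus 3 SD and 100% = vehicle minus unstimulated blank difference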
Kir21 spec: selectivity of KCNQ2 potentiators: effect on mouse Kir2.1; AID 2345; HEK293 Kir2.1, FluxOR thallium flux fluorescence; activity over 3SD threshold, % at 10 µM; actives 2% (n = 1,200); shares compounds with KCNQ2 pot;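 active means fluorescence ratio rise of at least 3 SD above the vehicle-control mean, seen in both replicates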;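 further: 0% = vehicle mean plus 3 SD and 100% = vehicle minus no-stimulus blank window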
KCNQ2 W236L MoA: rat KCNQ2 W236L mutant potentiation by KCNQ2 potentiators. shares compounds with KCNQ2 pot. CHO KCNQ2-W236L, automated patch clamp current. current increase over 3SD of negative controls (%), hits give high values, % at 25 µM. actives 10% (n = 940);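 active means current increase at least 3 SD of the untreated controls above them in both duplicate recordings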
Target sequence (O88943 whole entry W236L, looked up): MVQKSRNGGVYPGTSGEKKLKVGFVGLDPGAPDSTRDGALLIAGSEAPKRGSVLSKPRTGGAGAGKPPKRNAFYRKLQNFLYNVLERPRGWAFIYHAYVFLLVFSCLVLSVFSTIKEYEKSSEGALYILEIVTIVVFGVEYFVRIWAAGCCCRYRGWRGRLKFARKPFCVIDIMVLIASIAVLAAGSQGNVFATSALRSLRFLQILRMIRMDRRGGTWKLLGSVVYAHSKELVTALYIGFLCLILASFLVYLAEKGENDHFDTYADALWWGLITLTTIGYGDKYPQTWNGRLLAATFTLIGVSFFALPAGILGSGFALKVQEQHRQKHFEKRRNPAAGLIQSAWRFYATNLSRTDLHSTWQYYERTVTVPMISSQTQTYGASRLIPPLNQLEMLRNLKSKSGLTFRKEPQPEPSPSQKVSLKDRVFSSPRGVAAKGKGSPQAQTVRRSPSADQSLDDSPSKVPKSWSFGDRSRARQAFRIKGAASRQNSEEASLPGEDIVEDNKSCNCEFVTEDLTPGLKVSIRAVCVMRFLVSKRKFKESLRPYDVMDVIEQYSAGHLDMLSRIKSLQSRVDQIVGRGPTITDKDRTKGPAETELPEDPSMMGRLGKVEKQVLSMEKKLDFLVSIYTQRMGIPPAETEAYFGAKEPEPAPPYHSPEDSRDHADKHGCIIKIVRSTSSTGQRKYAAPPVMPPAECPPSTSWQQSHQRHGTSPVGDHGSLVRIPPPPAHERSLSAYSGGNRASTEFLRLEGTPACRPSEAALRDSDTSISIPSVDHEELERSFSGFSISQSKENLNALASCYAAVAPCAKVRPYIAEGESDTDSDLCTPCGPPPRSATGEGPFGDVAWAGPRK
* hit, by the source's call; i = inactive; . = no result shown.

SMILES | KCNQ2 inh | KCNQ2 pot | Kir21 conf inh | HEK293 Tl flux | CHO-K1 ctr | KCNQ1 pot spec | KCNQ2 pot confirm | Kir21 spec | others
COC(=O)c1cn(C(=O)c2ccccc2)c2ccccc12 | i | . | . | . | . | . | . | .
COc1cccc(CN2C(=NC(=O)C3CC3)SC3CS(=O)(=O)CC32)c1 (stereo unspecified) | i | . | . | . | . | . | . | .
CCOC(=O)C(NS(=O)(=O)c1ccc(Br)cc1)C(C)C (stereo unspecified) | i | 0.59 | 42.5%* | i | . | . | . | .
CC1CCCC(NC(=O)Cc2ccc(Br)cc2)C1C (stereo unspecified) | i | 5.55* | i | i | 49.4* | 1.4* | 3.0* | -12.4 | KCNQ2 W236L MoA=i
NC(=NCc1ccco1)NC(=O)c1ccc(Cl)cc1 | i | 7.03* | i | i | 2.6* | -21.6 | 51.0* | -48.9 | KCNQ2 W236L MoA=i
COc1ccccc1CNC(=O)COC(=O)COc1ccccc1Cc1ccccc1 | i | 0.28 | . | . | . | . | . | .
CN(CC(O)COc1ccc(OCC(O)CN(C)C2CCCCC2)cc1)C1CCCCC1 (stereo unspecified) | i | 0.08 | . | . | . | . | . | .
O=C(c1ccc(C(F)(F)F)cc1)C1CCCN(C(=O)CN2CCCC2=O)C1 (stereo unspecified) | i | 0.37 | . | . | . | . | . | .
CCn1c2ccccc2c2cc(Nc3cc(C)nc4ncnn34)ccc21 | i | 0.69 | 67.0%* | i | . | . | . | .
CC1CCCCC1NC1=NCCCS1 (stereo unspecified) | i | . | . | . | . | . | . | .
CC(C)Oc1ccc(S(=O)(=O)N2CCOCC2)cc1NC(=O)c1ccc(N2CCCC2=O)cc1 | i | . | . | . | . | . | . | .
CC1CN(C(=O)CCC(=O)NCc2ccc(F)cc2)c2ccccc2S1 (stereo unspecified) | i | . | . | . | . | . | . | .
Fc1ccc(CCNC(=S)Nc2ccc(F)c(Cl)c2)cc1 | i | . | . | . | . | . | . | .
Cc1ccc(C)c(NC(=O)COc2cccc3c2CCN(Cc2ccccc2C)C3=O)c1 | i | . | . | . | . | . | . | .
Cc1ccc(NC(=O)C2(c3cccs3)CCOCC2)cc1C | i | . | . | . | . | . | . | .
CC1CCCC(NC(=O)COC(=O)Cc2ccc(Br)cc2)C1C (stereo unspecified) | i | 0.24 | . | . | . | . | . | .
Cn1ncc2c(O/N=C(\N)c3ccc(C(F)(F)F)cc3)ncnc21 | i | 5.95* | i | i | 20.4* | 5.7* | -5.1 | -18.2
CCc1cc2ccc(C)cc2nc1SCC(=O)NC1CCCC1 | i | 0.43 | . | . | . | . | . | .
CC(C)N(C(=O)COC(=O)c1cccc(N(C)C)c1)c1ccccc1 | i | . | . | . | . | . | . | .
COc1ccccc1N1CCN(/N=C\c2ccccc2)CC1 | i | . | . | . | . | . | . | .
O=C(COc1cccc(NC(=O)c2cccc([N+](=O)[O-])c2)c1)c1ccc(Br)cc1 | i | 8.91* | i | i | 3.8* | -14.4 | 12.4* | -32.2 | KCNQ2 W236L MoA=i
CCCn1c(=NC(=O)c2ccco2)c(C(=O)OCC)cc2c(=O)n3ccccc3nc21 | i | 0.09 | . | . | . | . | . | .
CCOc1cc(N2CCOCC2)c(OCC)cc1NC(=O)COC(=O)CCOc1ccc(C(C)(C)C)cc1 | i | 10.6* | i | i | 3.1* | -23.5 | -11.8 | -13.9 | KCNQ2 W236L MoA=i
CC1(C)CC2(CCO1)C(Nc1ccccc1)=NC(=S)N2c1ccccc1 (stereo unspecified) | i | . | . | . | . | . | . | .
COc1ccc(Cl)cc1NC(=O)NC(C)C | i | . | . | . | . | . | . | .
SMILES | KCNQ2 inh | KCNQ2 pot | Kir21 conf inh | HEK293 Tl flux | CHO-K1 ctr | KCNQ1 pot spec | KCNQ2 pot confirm | Kir21 spec | others
COc1ccc(CN2CCCC(C(=O)c3ccc4c(c3)OCO4)C2)c(F)c1 (stereo unspecified) | i | . | 56.5%* | i | . | . | . | .
CCn1ccnc1CN(C)Cc1cn[nH]c1-c1ccc(OC)c(F)c1 | i | . | . | . | . | . | . | .
Cc1oc(-c2cccc(Cl)c2)nc1CN1CCC(C(=O)NC2CC2)CC1 | i | 1.17 | . | . | . | . | . | .
CC(C)Cn1c(SCC(=O)c2ccc(Cl)s2)nnc1-c1ccco1 | -6.82* | -6.82 | 49.5%* | 138.5%* | . | . | . | .
CCCCCCCCC/C(=N\O)c1ccccn1 | i | 24.3* | i | 66.5%* | -25.1 | -3.8 | 19.6* | -42.0 | KCNQ2 W236L MoA=i
O=C(NC(=S)Nc1nc(-c2ccc([N+](=O)[O-])cc2)cs1)c1ccco1 | i | 10.3* | i | 168.0%* | -6.6 | 43.6* | -7.1 | -26.9
O=C(CSc1ccc(Cl)cc1)N1N=CCC1c1ccccc1 (stereo unspecified) | i | . | 66.5%* | i | . | . | . | .
CCOc1ccccc1OCCCC(=O)N(CC)CC(=O)Nc1c(F)cccc1F | i | 1.54 | . | . | . | . | . | .
CCc1cccc(C)c1NC(=O)CN1CCN(S(=O)(=O)c2ccc(C(C)(C)C)cc2)CC1 | i | 5.32* | i | i | 63.4* | -9.1 | -19.1 | -35.5
CCC(NC(=O)Nc1cc(C)on1)(C(F)(F)F)C(F)(F)F | i | . | . | . | . | . | . | .
CCc1nc(SCC(=O)c2ccc(Cl)s2)c2oc3ccccc3c2n1 | i | 10.1* | i | i | -10.6 | 53.6* | -17.1 | -37.2
Cn1c(-c2cccc(Br)c2)cnc1NCc1ccccc1O | i | 5.59* | 75.0%* | i | 2.7* | 8.7* | -13.0 | -58.9
O=C(Cc1cccs1)NC(c1ccccc1)c1ccccc1 | i | . | . | . | . | . | . | .
Cc1ccccc1NS(=O)(=O)c1ccc2oc(=O)ccc2c1 | i | . | . | . | . | . | . | .
Cc1ccc(NS(=O)(=O)c2c(C)[nH]c(C)c2C(=O)N2CCCCC2)cc1F | i | . | . | . | . | . | . | .
CC(C)(CNC(=O)c1cccc(S(=O)(=O)Nc2ccc(Br)cc2)c1)N1CCOCC1 | i | . | . | . | . | . | . | .
S=C(NCc1ccccc1)NC1CCCc2ccccc21 (stereo unspecified) | i | . | i | i | . | . | . | .
CCN1C(=O)c2ccc(C(=O)Nc3ccc(O)cc3C)cc2C1=O | i | 0.44 | . | . | . | . | . | .
CCOC(=O)NC(=S)Nc1ccc(C(C)(C)C)cc1 | i | 10.2* | i | i | -10.8 | -13.2 | 26.3* | -36.7 | KCNQ2 W236L MoA=i
CNNCc1ccc(C(=O)NC(C)C)cc1 | i | 0.21 | . | . | . | . | . | .
Cc1nonc1OCCNC(=O)C12CC3CC(CC(C3)C1)C2 | i | 13.2* | i | 73.5%* | 74.2* | -20.1 | -13.6 | -41.2
